From PubChem BioAssay (Tox21)
Values joined by “and” are separate entries in the source; they are usually repeats but may differ in a detail not shown here. Equal values may be shown once. Where a structure was tested more than once in an assay, its records may differ in their call. Active and inactive are the calls of the source. Unless noted, calls follow the shape of the dose curve; as a rule, active = well fitted curve in the direction sought with a large enough effect in the repeat runs; inconclusive = weak or mixed curves; inactive = no such curve, though single readings can be large; an effect the other way counts as inactive or inconclusive.

How the values were obtained:
[1] = target: Estrogen receptor (Homo sapiens) (UniProt P03372); assay: qHTS assay to identify small molecule antagonists of the estrogen receptor alpha (ER-alpha) signaling pathway (AID 743069; active = well fitted curve in the direction sought with a large enough effect in the signal ratio in the repeat runs, not every such curve was filed as active; inconclusive = weak or mixed curves, or effect the other way; inactive = no such curve, though single readings can be large or run the other way; the % refers to the signal ratio; also: potency is read from the fitted curve at half-maximal effect)
Method in brief: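 Screening used a UAS-driven beta-lactamase reporter integrated into HEK293 cells expressing ER-alpha, stimulated with 17beta-estradiol alongside test compounds over 18 hr at 37C; signal came from LiveBLAzer B/G FRET fluorescence.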

[2] = qHTS assay to identify small molecule antagonists of the estrogen receptor alpha (ER-alpha) signaling pathway - cell viability counter screen (AID 743074; calls by dose curve; also: nearly all actives have a fitted effect of over 45% in size)
[3] = target: Estrogen receptor (Homo sapiens) (UniProt P03372); assay: qHTS assay to identify small molecule agonists of the estrogen receptor alpha (ER-alpha) signaling pathway (AID 743075; calls by dose curve; also: potency is read from the fitted curve at half-maximal effect)
[4] = target: Estrogen receptor (Homo sapiens) (UniProt P03372); assay: qHTS assay to identify small molecule agonists of the estrogen receptor alpha (ER-alpha) signaling pathway using the BG1 cell line (AID 743079); also: nearly all actives have a fitted effect of over 20% in size; also: potency is read from the fitted curve at half-maximal effect
[5] = qHTS assay to identify small molecule antagonists of the estrogen receptor alpha (ER-alpha) signaling pathway using the BG1 cell line (AID 743080; calls by dose curve;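 also: BG1 cells stimulated with 17beta-estradiol alongside compound; nearly all actives have a fitted effect of over 25% in size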; also: potency is read from the fitted curve at half-maximal effect)
Method in brief: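 BG1-Luc-4E2 cells (endogenous full-length ER-alpha, 4xERE luciferase) hormone-starved 5 days in charcoal-stripped FBS, plated 4,000/well for 24 h, then compound plus 17beta-estradiol for 21.5 h at 37 C; ONE-Glo luminescence read.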

[6] = qHTS assay to identify small molecule antagonists of the estrogen receptor alpha (ER-alpha) signaling pathway using the BG1 cell line - cell viability counter screen (AID 743081);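 also: compound given together with 17beta-estradiol as the ER stimulus; series mostly up to about 70 µM; nearly all actives have a fitted effect of over 45% in size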
Aromatase (Homo sapiens) = Aromatase (Homo sapiens) (UniProt P11511); assay: qHTS assay to identify aromatase inhibitors (AID 743083); also: nearly all actives have a fitted effect of over 55% in size; also: potency is read from the fitted curve at half-maximal effect
[7] = qHTS assay to identify aromatase inhibitors - cell viability counter screen (AID 743084);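 also: cells stimulated with testosterone during compound exposure; nearly all actives have a fitted effect of over 55% in size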
[8] = system: thyroid hormone receptor (rat, GH3 cells); assay: qHTS assay to identify small molecule agonists of the thyroid receptor (TR) signaling pathway (AID 743066; calls by dose curve)

Measured: Potency

Estrogen receptor (Homo sapiens), sequence (P03372 whole entry, looked up): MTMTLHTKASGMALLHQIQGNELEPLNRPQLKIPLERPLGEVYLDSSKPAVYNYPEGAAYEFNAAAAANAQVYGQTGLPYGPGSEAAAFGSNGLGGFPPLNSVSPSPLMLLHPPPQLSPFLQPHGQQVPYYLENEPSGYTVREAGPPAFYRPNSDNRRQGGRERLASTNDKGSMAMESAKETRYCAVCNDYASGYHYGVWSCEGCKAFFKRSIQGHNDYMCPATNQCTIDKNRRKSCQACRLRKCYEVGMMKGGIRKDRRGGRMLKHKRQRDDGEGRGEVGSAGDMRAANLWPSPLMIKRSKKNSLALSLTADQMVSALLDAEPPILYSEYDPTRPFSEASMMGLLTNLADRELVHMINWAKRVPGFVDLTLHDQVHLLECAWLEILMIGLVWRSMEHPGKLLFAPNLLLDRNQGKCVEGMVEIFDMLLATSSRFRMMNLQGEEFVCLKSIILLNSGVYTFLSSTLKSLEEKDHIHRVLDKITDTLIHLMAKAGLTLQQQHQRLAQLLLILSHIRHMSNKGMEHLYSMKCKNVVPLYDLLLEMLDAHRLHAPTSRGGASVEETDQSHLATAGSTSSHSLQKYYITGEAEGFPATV
Aromatase (Homo sapiens), sequence (P11511 whole entry, looked up): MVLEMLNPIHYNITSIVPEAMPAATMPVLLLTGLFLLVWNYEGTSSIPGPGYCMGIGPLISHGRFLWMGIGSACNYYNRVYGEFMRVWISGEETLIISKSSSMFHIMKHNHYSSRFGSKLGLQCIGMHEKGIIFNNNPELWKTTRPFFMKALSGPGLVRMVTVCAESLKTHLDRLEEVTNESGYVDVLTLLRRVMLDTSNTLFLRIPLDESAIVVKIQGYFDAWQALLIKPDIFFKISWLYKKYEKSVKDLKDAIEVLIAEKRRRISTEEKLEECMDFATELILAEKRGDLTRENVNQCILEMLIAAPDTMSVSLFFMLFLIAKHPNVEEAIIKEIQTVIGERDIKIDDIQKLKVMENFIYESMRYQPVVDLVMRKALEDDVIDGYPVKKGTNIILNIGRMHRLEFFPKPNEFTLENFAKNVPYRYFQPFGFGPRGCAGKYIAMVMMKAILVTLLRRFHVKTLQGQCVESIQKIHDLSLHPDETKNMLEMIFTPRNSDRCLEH

Clc1sc(Cl)c(Cl)c1Cl
inactive: [1] | [2] | [3] | [4] | [5] | [6] | Aromatase (Homo sapiens) | [7]

C/C=C/C=C/COC(=O)C(C)C
active: Aromatase (Homo sapiens) 68.6 µM
inactive: [8] | [2] | [6]

Nc1nc(-c2ccccc2)cs1
inactive: [2] | [6] | Aromatase (Homo sapiens) | [7]

COc1ccc2cc1Oc1ccc(cc1)C[C@H]1c3c(cc4c(c3Oc3cc5c(cc3OC)CCN(C)[C@@H]5C2)OCO4)CCN1C
inactive: [1] | [2] | [3] | [4] | [5] | Aromatase (Homo sapiens) | [7]

Cc1c(C)c([N+](=O)[O-])c(C(C)(C)C)c([N+](=O)[O-])c1C
inactive: [1] | [3] | [4] | [5] | [6] | [7]

COC(=O)Nc1nc2ccc(C(=O)c3ccccc3)cc2[nH]1
inactive: [1] | [4] | [5] | [6] | Aromatase (Homo sapiens) | [7]

CC(C)(C)C1CCC(=O)CC1
inactive: [1] | [2] | [3] | [4] | [5] | [6] | Aromatase (Homo sapiens) | [7]

Nc1nc2c(ncn2COCCO)c(=O)[nH]1
inactive: [1] | [2] | [3] | [4] | [5] | [6] | Aromatase (Homo sapiens) | [7]

CN(C)Cc1cc(C(C)(C)C)c(O)c(C(C)(C)C)c1
inactive: [8] | [2] | Aromatase (Homo sapiens) | [7]

COCCOc1cc2cc(C(=O)NC3CCN(C(C)C)CC3)n(CC(=O)Nc3ccc(Cl)cn3)c2cn1
inactive: [8] | [2] | [6] | Aromatase (Homo sapiens) | [7]

CCCC(=O)OCCc1ccccc1
inactive: [2] | [6] | Aromatase (Homo sapiens) | [7]

C=CC(=O)Nc1cc2c(Nc3ccc(F)c(Cl)c3)ncnc2cc1OCCCN1CCOCC1
inactive: Aromatase (Homo sapiens) | [7]
active: [3] 23.9 µM [inconclusive] | [4] 29.8 µM

Oc1cc(Cl)cc(Cl)c1Cl
inactive: [8] | [3] | [5] | [7]

OC[C@H]1O[C@H](O[C@H]2O[C@H](CO)[C@@H](O)[C@H](O)[C@H]2O)[C@H](O)[C@@H](O)[C@@H]1O
inactive: [8] | [2] | Aromatase (Homo sapiens) | [7]

CN1CCN(Cc2cc(-c3ccc4[nH]c(=O)oc4c3)co2)[C@@H](c2ccc(F)cc2)C1
inactive: [2] | [3]
active: [1] 47.1 µM [inhibitor]

Cc1c2ccccc2c(C)c2c1ccc1ccccc12
inactive: [6] | [7]
inactive and 27.3 µM (active): Aromatase (Homo sapiens)
active: [4] 30.3 µM | [5] 67.9 nM and 486 nM

COC1=C(OC)C(=O)C(CCCCCCCCCCO)=C(C)C1=O
active: Aromatase (Homo sapiens) 29.8 µM
inactive: [2] | [3] | [6]

CCC(C)n1ncn(-c2ccc(N3CCN(c4ccc(OC[C@H]5CO[C@](Cn6cncn6)(c6ccc(Cl)cc6Cl)O5)cc4)CC3)cc2)c1=O (some centres undefined)
inactive: [2] | [3] | [6] | Aromatase (Homo sapiens) | [7]
active: [5] 13.3 µM

Oc1c(I)cc(Cl)c2cccnc12
inactive: [8] | [6] | [7]
inactive and 27.3 µM (active): Aromatase (Homo sapiens)

CCC(C)[O-].CCC(C)[O-].CCOC(=O)/C=C(/C)[O-].[Al+3]
inactive: [2] | [6]

CCO[Si](OCC)(OCC)OCC
inactive: [1] | [2] | [3] | [4] | [5] | [6] | Aromatase (Homo sapiens) | [7]

CCCCCC(C)OC(=O)COc1ccc(Cl)c2cccnc12 (centres undefined)
inactive: [8] | [3] | [4] | [5] | [6] | [7]

C#C[C@]1(OC(C)=O)CC[C@H]2[C@@H]3CCC4=C[C@@H](OC(C)=O)CC[C@@H]4[C@H]3CC[C@@]21C
inactive: [2] | [6] | Aromatase (Homo sapiens) | [7]
active: [3] 0.0085 µM [inconclusive] | [4] 0.7 nM and 4.7 nM | [5] 33.5 µM

CCO[C@@H]1O[C@H](C(COCc2ccccc2)OCc2ccccc2)[C@H](OCc2ccccc2)[C@H]1O (some centres undefined)
inactive: [2] | [6] | Aromatase (Homo sapiens) | [7]

CC(C)(C)NSc1nc2ccccc2s1
inactive: [1] | [2] | [3] | [4] | [5] | [6] | [7]

Nc1ccc(NCCO)c([N+](=O)[O-])c1
inactive: [8] | [2] | Aromatase (Homo sapiens)

CC1(C)CCC[C@]2(C)[C@H]3CCO[C@]3(C)CC[C@@H]12
inactive: [2] | [6] | Aromatase (Homo sapiens) | [7]

CCOC(=O)NNc1ccc(N(CC)CC(C)O)nn1 (centres undefined)
inactive: [1] | [2] | [3] | [4] | [5] | [6] | Aromatase (Homo sapiens) | [7]

O=c1oc2cc(O)ccc2c2oc3cc(O)ccc3c12
inactive: [6] | Aromatase (Homo sapiens)
